Measured values taken from PubChem BioAssay (NCATS).
Results filed as inconclusive are left out. Activity calls are given as the source filed them. Unless noted, calls come from the whole dose curve; as a rule, active = well fitted curve in the direction sought with a large enough effect; inconclusive = small, poorly fitted or top-dose-only effect, or another doubt; inactive = no such curve, though single readings can be large; an effect the other way counts as inactive or inconclusive.

Key:
[1] = target: Single-stranded DNA cytosine deaminase (Homo sapiens) (UniProt Q9GZX7); assay: Validation qHTS assay for inhibitors of Activation Induced Cytidine Deaminase (AID): AID signal (AID 1347429); note: % is set by controls: 0 for no effect and ±100 for the full control effect
In short: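 Steps: dispense AID with UDG; pin-transfer compound up to 114 uM final; add DJC20/DJC23 substrate and hold 4 hr at room temperature; add NaOH, hold 30 min; read FRET signal (540/590 nm).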

[2] = target: Calcium and integrin-binding protein 1 (Homo sapiens) (UniProt Q99828); assay: Validation qHTS for Identification of Calcium Integrin Binding protein 1 (CIB1) Competitor (AID 1508618); note: potency is the fitted concentration of half-maximal effect
In short: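 Fluorescence polarization with 1 uM CIB1-GST and 100 nM FITC-alphaIIb peptide in HEPES pH 7.4, NaCl, 5 mM CaCl2, Tween20. Compounds at up to 114 uM final, preincubated with protein 15 min; read after 15 min more at RT.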

[3] = target: Papain (Carica papaya) (UniProt P00784); assay: Primary qHTS assay for inhibitors of the protease papain (AID 1645873);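 note: papain turnover of Z-FR-AMC read as the AMC fluorescence gain over 10 min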; note: potency is the fitted concentration of half-maximal effect
[4] = Primary qHTS for inhibitors of La Crosse Virus (LACV) - induced cell death in SH-SY5Y cells (AID 1508616);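 note: top concentration of the series differs between compounds; 0% = infected DMSO wells and 100% = uninfected DMSO wells; higher means more rescue of cells from virus-induced death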
In short: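 SH-SY5Y, 6000 cells/well; cpd via pin tool in DMSO; LACV 0.01 MOI; 6 d 37C 5% CO2; ATPLite, 5 min RT; luminescence normalized to ±virus DMSO controls.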

[5] = Primary qHTS for small molecule stabilizers of the endoplasmic reticulum resident proteome: Secreted ER Calcium Modulated Protein (SERCaMP) assay (AID 1508630); note: % is set by controls: 0 for no effect and ±100 for the full control effect
In short: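 The SH-SY5Y reporter protocol was run at 3 concentrations up to 38.3 uM (primary) or 11 concentrations (follow-up): 16 h compound, 100 nM thapsigargin for 4 h, then extracellular luciferase luminescence.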

[6] = Counterscreen qHTS for small molecule stabilizers of the endoplasmic reticulum resident proteome: GLuc-NoTag assay (AID 1508627);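 note: series mostly up to about 76 µM; 0% = thapsigargin alone and -100% = DMSO vehicle control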
In short: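 Secreted GLuc lacking the SERCaMP modification is measured in SH-SY5Y cells exposed to compound for 19 h and then to thapsigargin (100 nM, 4 h) to deplete ER calcium; hits retested at 11 concentrations, up to 76.6 uM.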

[7] = Confirmatory qHTS for small molecule stabilizers of the endoplasmic reticulum resident proteome: Secreted ER Calcium Modulated Protein (SERCaMP) assay (AID 1508628); note: nearly all actives have a fitted effect of over 40% in size; note: potency is the fitted concentration of half-maximal effect
In short: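 Reporter secretion upon ER calcium depletion (100 nM thapsigargin, 4 h, 37C) is measured as medium luminescence with coelenterazine, after 16 h compound pretreatment of SH-SY5Y-GLuc-SERCaMP cells; primary at three concentrations up to 38.3 uM, follow-up at 11 (up to 76.6 uM).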

[8] = Cell Viability qHTS for small molecule stabilizers of the endoplasmic reticulum resident proteome (AID 1508629); details: cell viability counter-screen, 100 nM thapsigargin for final 4 h;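 note: human SH-SY5Y neuroblastoma cells carrying the GLuc-SERCaMP reporter; compound exposure about 46 h in total before the viability read; % is set by controls: 0 for no effect and ±100 for the full control effect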
[9] = target: Cytochrome P450 2C9 (Homo sapiens) (UniProt P11712); assay: Cytochrome P450 family 2 subfamily C member 9 (CYP2C9) small molecule antagonists: luciferase biochemical (cell-free) qHTS assay (AID 1645842; active = well fitted curve in the direction sought with a large enough effect in the repeat runs; an effect the other way counts as inactive or inconclusive; note: series mostly up to about 57 µM; % is set by controls: 0 for no effect and ±100 for the full control effect; nearly all actives have a fitted effect of over 55% in size)
In short: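 P450-Glo CYP2C9 system: proluciferin substrate with enzyme in mix containing 0.4% BSA, 10 min at room temperature, then NADPH regeneration solution added and incubated 1 h at 37C. Detection reagent stopped reaction; luminescence read after 20 min as RLU.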

Calcium and integrin-binding protein 1 (Homo sapiens), sequence (Q99828 whole entry, looked up): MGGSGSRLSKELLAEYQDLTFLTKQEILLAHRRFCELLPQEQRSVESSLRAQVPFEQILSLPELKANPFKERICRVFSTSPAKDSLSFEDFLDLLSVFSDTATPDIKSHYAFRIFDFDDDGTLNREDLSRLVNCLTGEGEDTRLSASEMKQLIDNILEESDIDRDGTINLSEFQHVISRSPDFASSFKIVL
Single-stranded DNA cytosine deaminase (Homo sapiens), sequence (Q9GZX7 whole entry, looked up): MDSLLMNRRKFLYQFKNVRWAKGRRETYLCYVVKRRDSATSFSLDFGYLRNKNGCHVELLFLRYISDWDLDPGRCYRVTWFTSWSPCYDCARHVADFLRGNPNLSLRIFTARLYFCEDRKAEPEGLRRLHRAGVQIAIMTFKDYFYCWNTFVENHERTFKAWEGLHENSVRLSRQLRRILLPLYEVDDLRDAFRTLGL
Papain (Carica papaya), sequence (P00784 whole entry, looked up): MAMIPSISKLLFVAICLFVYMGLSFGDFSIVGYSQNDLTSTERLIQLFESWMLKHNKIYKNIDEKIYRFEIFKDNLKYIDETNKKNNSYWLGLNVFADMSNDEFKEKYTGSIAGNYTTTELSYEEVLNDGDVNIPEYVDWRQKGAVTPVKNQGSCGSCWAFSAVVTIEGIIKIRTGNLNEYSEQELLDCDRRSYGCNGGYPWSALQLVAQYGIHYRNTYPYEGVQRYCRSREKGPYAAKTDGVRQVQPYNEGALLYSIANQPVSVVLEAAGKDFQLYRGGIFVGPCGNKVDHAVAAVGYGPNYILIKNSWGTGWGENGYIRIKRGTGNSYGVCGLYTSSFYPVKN
Cytochrome P450 2C9 (Homo sapiens), sequence (P11712 whole entry, looked up): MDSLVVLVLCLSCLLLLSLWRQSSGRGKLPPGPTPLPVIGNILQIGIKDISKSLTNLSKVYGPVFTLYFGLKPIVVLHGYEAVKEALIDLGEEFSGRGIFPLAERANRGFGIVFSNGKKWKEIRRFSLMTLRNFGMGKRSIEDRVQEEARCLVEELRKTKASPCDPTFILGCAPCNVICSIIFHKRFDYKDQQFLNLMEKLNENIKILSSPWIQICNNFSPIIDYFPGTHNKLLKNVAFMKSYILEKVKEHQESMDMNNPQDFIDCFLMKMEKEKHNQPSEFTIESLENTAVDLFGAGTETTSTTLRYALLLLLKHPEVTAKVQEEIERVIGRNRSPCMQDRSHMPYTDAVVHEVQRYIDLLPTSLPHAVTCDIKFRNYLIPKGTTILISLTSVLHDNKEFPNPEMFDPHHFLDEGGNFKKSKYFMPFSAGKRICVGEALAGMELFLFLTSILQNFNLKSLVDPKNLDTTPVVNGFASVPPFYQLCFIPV

CCCCCCCCCCCCCCCCCCOC[C@H](COP(=O)([O-])OCC[N+](C)(C)C)OC
inactive: Potency [1] | Potency [2] | Potency [3]

COc1ccc(-c2cc3ncc(C)n3c(Nc3ncccc3C(N)=O)n2)cc1OC
inactive: Potency [1] | Potency [2]

CCCCCC[C@@H]([C@@H](C)O)n1cnc2c(N)ncnc21
inactive: Potency [4] | Potency [2] | Potency [5] | Potency [3]

Oc1ccc(Cn2cc[nH]c2=S)cc1
inactive: Potency [4] | Potency [2] | Potency [5] | Potency [3]

CCN(CC)CCCCCCCCOC(=O)c1cc(OC)c(OC)c(OC)c1
inactive: Potency [1] | Potency [2] | Potency [5] | Potency [3]

[N-]=[N+]=Nc1ccc(C(=O)CSC[C@H](NC(=O)CC[C@H](N)C(=O)O)C(=O)NCC(=O)O)cc1
inactive: Potency [4] | Potency [2] | Potency [5]

N[C@H](C(=O)O)c1cc(O)cc(O)c1
inactive: Potency [4] | Potency [2] | Potency [5] | Potency [3]

CCCn1c(=O)c2[nH]c(C3CCCC3)nc2n(CCC)c1=O
inactive: Potency [1] | Potency [2] | Potency [5] | Potency [3]

CCCn1c(=O)c2c(ncn2C)n(CCC)c1=O
inactive: Potency [4] | Potency [2] | Potency [5] | Potency [3]

NCC(O)C1CCCCCCC1 (stereo unspecified)
inactive: Potency [1] | Potency [5] | Potency [3]

CN1C2CCC1CC(OC(c1ccccc1)c1ccccc1)C2 (stereo unspecified)
inactive: Potency [1] | Potency [2] | Potency [6] | Potency [3]

c1ccc(CN2CCC3(CCCc4ccccc43)CC2)cc1
inactive: Potency [1] | Potency [2] | Potency [5] | Potency [3]

Nc1ccc2c3c(cccc13)C(=O)NC2=O
inactive: Potency [1] | Potency [5]
active: Potency [2] 2.51 µM

Cn1c(=O)c2[nH]c(C3CCCC3)nc2n(C)c1=O
inactive: Potency [1] | Potency [5]

S=C(S)N1CCCC1
inactive: Potency [1] | Potency [5] | Potency [3]

O=c1cc(-c2ccccc2)[nH]c2nc(Cl)ccc12
inactive: Potency [1] | Potency [5] | Potency [3]

COc1cc([C@@H]2c3cc4c(cc3[C@H](O)C3COC(=O)[C@@H]32)OCO4)cc(OC)c1OC (stereo partly specified)
inactive: Potency [4] | Potency [2] | Potency [5] | Potency [3]

CN1CCN(c2nc3cc(C(F)(F)F)ccc3n3cccc23)CC1
inactive: Potency [1] | Potency [3]

O=c1cc(-c2ccccc2F)[nH]c2cc3c(cc12)OCO3
inactive: Potency [1] | Potency [2]

O=C1Cc2c([nH]c3ccc(Br)cc23)-c2ccccc2N1
inactive: Potency [1] | Potency [5] | Potency [3]

O=c1oc(Cl)c(Cl)c2ccccc12
inactive: Potency [1] | Potency [5] | Potency [3]

N#Cc1cc([N+](=O)[O-])c2sc(C(N)=O)[n+]([O-])c2c1
inactive: Potency [1] | Potency [2] | Potency [6] | Potency [7] | Potency [3]

Nc1ccc(-c2nc3ccc(-c4nc5ccc(N)cc5[nH]4)cc3[nH]2)cc1
inactive: Potency [1] | Potency [5]

O=c1cc(O)cc(/C=C/c2ccc(O)c(O)c2)o1
active: Potency [7] 20 µM
inactive: Potency [1] | Potency [2]

CN1CCCC1CCOC(C)(c1ccccc1)c1ccc(Cl)cc1 (stereo unspecified)
inactive: Potency [1] | Potency [2] | max response [8] 8.32% | Potency [3]

CN(C)CCC(c1ccc(Br)cc1)c1ccccn1 (stereo unspecified)
inactive: Potency [1] | Potency [2] | Potency [5] | Potency [3]

O=C1OC(=O)C2C3CCC(O3)C12 (stereo unspecified)
inactive: Potency [1] | Potency [2] | Potency [5] | Potency [3]

O=C(O)C1=CCCNC1
inactive: Potency [4] | Potency [2] | Potency [5] | Potency [3]

CSC(N)=NCCC[C@H](N)C(=O)O
inactive: Potency [4] | Potency [2] | Potency [5] | Potency [3]

Nc1nc2ccc(Cl)cc2c2nc(-c3ccco3)nn12
inactive: Potency [1] | Potency [2] | Potency [5]
active: Potency [3] 22.4 µM

NC(=O)CNCCC(c1ccccc1)c1ccccc1
inactive: Potency [1] | Potency [2] | Potency [5] | Potency [3]

CCCCC[C@H](CC(=O)NO)C(=O)N[C@H](C(=O)N1CCC[C@H]1CO)C(C)C
inactive: Potency [4] | Potency [2] | Potency [5] | Potency [3]

C[C@](Cc1ccc(O)c(O)c1)(NN)C(=O)O
inactive: Potency [1] | Potency [2] | Potency [3]

O=C(O)Cc1c[nH]c2ccc(O)cc12
inactive: Potency [1] | Potency [2] | Potency [3]

CC(C)NC[C@H](O)COc1cccc2ccccc12
inactive: Potency [4] | Potency [2] | Potency [5] | outcome [9] | Potency [3]

CCN(c1nc(N)c(C(=O)N=C(N)N)nc1Cl)C(C)C
inactive: Potency [1] | Potency [2] | Potency [3]

COc1ccc(NC(=O)c2ccc(-c3ccc(-c4noc(C)n4)cc3C)cc2)cc1N1CCN(C)CC1
inactive: Potency [1] | Potency [5] | Potency [3]

CC(C)Cn1c(=O)n(C)c(=O)c2[nH]cnc21
inactive: Potency [4] | Potency [2] | Potency [5] | Potency [3]
